Experimental findings from PubChem BioAssay (Tox21) are described below.

Inconclusive results are not listed. Where a call stands in place of a potency, no number is given. Calls of active or inactive are those of the source. The call rests on the fitted dose curve.

In this experiment the target is Peroxisome proliferator-activated receptor delta (Homo sapiens) (UniProt Q03181). In words: qHTS assay to identify small molecule agonists of the peroxisome proliferator-activated receptor delta (PPARd) signaling pathway (AID 743212). Particulars: HEK293H PPARd-UAS-bla, beta-lactamase FRET ratio, 17 h; series mostly up to 62.6 µM. The procedure, abridged: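 HEK293H UAS-bla reporter cells, human PPARd system; compounds delivered in DMSO after 5 h plating, then at 37 C. Beta-lactamase FRET read, 2 h RT substrate step.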
Peroxisome proliferator-activated receptor delta (Homo sapiens), sequence (Q03181 whole entry, looked up): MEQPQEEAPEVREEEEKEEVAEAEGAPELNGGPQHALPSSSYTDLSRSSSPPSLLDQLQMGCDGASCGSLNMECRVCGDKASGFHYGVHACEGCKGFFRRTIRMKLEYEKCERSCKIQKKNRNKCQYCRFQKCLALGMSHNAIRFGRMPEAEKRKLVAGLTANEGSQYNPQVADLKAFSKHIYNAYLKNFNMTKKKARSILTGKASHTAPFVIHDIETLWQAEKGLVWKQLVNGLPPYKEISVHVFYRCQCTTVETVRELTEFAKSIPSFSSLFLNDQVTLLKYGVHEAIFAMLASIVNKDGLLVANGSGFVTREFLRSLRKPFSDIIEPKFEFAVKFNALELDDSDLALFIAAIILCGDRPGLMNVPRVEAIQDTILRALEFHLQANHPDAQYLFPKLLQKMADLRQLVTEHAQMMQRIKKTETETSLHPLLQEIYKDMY
Take `COS(=O)(=O)C(F)(F)F`: the Potency result is “inactive”. Consider `CCCCC(CC)CN1C(=O)C2C3C=CC(C3)C2C1=O` (stereo unspecified), for which the Potency entry was “inactive”. Then `Cc1ccc(C(C)OC(=O)C2(C)CCC(C(=O)O)C2(C)C)cc1` (stereo unspecified), with “inactive”. As to `CCC(Cl)CCC(Cl)C(Cl)CC(Cl)C(Cl)C(Cl)CCl` (stereo unspecified), the Potency result was “inactive”. On to `c1ccc(C(O[C@H]2CCCN(CCc3ccc4c(c3)OCO4)C2)c2ccccc2)cc1`, for which the Potency entry is “inactive”.

With `O=C(OCCCCCCOC(=O)c1ccccc1)c1ccccc1`, the Potency result was “inactive”. Then `CCCCCCCCCCCC(=O)OC[C@@H](O)[C@H]1OC[C@H](OCCO)[C@H]1OCCO`, with “inactive”; and `COc1ccc(-c2nc3ccc(C4=NNC(=O)CC4C)cc3[nH]2)cc1` (stereo unspecified), with “inactive”.

As for `CN(C)CCOC(c1ccccc1)c1ccc(Br)cc1` (stereo unspecified), the Potency entry is “inactive”.

Regarding `CN(C)CCCN1c2ccccc2Sc2ccccc21`, the Potency result was “inactive”.

Consider `C/C=C(/C(=C/C)c1ccc(OC(C)=O)cc1)c1ccc(OC(C)=O)cc1`, for which the Potency entry is “inactive”.
